Sm TGR block – qHTS Assay for the Inhibitors of Schistosoma Mansoni Peroxiredoxins; Potency, µM (series often up to 114 µM), for inactives: at the highest dose activity change, negative = inhibition, usual class: inhibitors; Schistosoma mansoni thioredoxin glutathione reductase (TGR), Q962Y6; 3% of 360,000 active; purified TGR, DTNB reduction, TNB absorbance 405 nm; note: potency is the fitted concentration of half-maximal effect; % is set by controls: 0 for no effect and ±100 for the full control effect; nearly all actives have a fitted effect of over 60% in size
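First, TGR (20 nM dispensed) and NADPH were mixed with compound. Second, a 15 min room-temperature incubation followed. Third, further NADPH and then DTNB were added to start the reaction. Finally, TNB absorbance was monitored kinetically.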
TbPYK inhibitor – qHTS of Trypanosoma Brucei Inhibitors; TbPYK enzyme, Kinase-Glo Plus ATP luminescence, 45 min; Potency, µM (highest dose often 76.8 µM), without a hit: at the top dose activity, negative = inhibition, actives largely listed as inhibitors; 0.12% of 410,000 active; pyruvate kinase (Trypanosoma brucei), Q57TT1; AID 624173, 2012; note: potency is the fitted concentration of half-maximal effect; % is set by controls: 0 for no effect and ±100 for the full control effect; nearly all actives have a fitted effect of over 50% in size
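Assay buffer: 50 mM TEA pH 7.2, 100 mM KCl, 10 mM MgCl2, 0.05% BSA, 0.01% Tween-20. Pyruvate kinase from T. brucei plus substrate met compound, then ADP (130 uM final). Luminescence was read post 45 min RT.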
CHX counter – Cycloheximide Counterscreen for Small Molecule Inhibitors of Shiga Toxin; cell reporter, cycloheximide protein synthesis inhibition counterscreen; max response, %; 12% of 300,000 active; AID 2314, 2010; in the data active = max response mostly above about 13%, no sharp cut-off; inactive = mostly below about 14%; note: read at 38.3 µM for the half of the compounds with a filed dose; 0% is about no effect
Giardia FBPA inh – qHTS Assay for Inhibitors of Fructose-1,6-bisphosphate Aldolase from Giardia Lamblia; 0.71% of 290,000 active; A8B2U2; purified Giardia FBPA; Potency, µM (highest dose often 59.6 µM), for inactives: top-dose activity, negative = inhibition, hits mostly inhibitors; AID 2451, 2010; note: potency is the fitted concentration of half-maximal effect; % is set by controls: 0 for no effect and ±100 for the full control effect; nearly all actives have a fitted effect of over 55% in size
Target sequence (A8B2U2 whole entry, looked up): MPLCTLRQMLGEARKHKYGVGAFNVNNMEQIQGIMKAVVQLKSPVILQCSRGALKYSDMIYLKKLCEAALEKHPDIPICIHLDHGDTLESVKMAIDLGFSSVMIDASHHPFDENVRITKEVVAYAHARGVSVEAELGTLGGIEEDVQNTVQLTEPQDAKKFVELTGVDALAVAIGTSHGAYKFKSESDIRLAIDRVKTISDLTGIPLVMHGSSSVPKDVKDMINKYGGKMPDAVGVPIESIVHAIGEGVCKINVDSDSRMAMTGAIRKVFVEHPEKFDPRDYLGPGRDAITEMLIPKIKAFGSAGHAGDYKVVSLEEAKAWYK
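40 nM FBPA preincubated 10 min at RT with compound (up to 57.5 uM final), then substrate plus GAPDH/TPI/NAD/arsenate coupling and diaphorase/resazurin added. Fluorescence read after 20 min at RT, 525/598 nm.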
Shiga toxin inh – A qHTS for Small Molecule Inhibitors of Shiga Toxin; 9.2% of 290,000 active; inhibition, % at 38.7 µM; Vero cells, Shiga toxin protein synthesis inhibition reporter; AID 2315, 2010; in the data active = inhibition mostly above about 28%, no sharp cut-off; inactive = mostly below about 43%; note: 0% is about no effect
LmPK inh – qHTS Assay for Inhibitors of Leishmania Mexicana Pyruvate Kinase (LmPK); purified LmPK, Kinase-Glo ATP luminescence, 1 h; Potency, µM (highest dose often 57.5 µM), inactives show at the highest dose activity change, negative = inhibition, actives largely listed as inhibitors; AID 1721, 2009; 0.37% of 290,000 active; note: potency is the fitted concentration of half-maximal effect; % is set by controls: 0 for no effect and ±100 for the full control effect
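In 50 mM imidazole pH 7.2 with 7 mM MgCl2, LmPK (0.1 nM) turned over PEP (0.5 mM) and ADP (0.1 mM) for 1 h at room temperature. Luciferase read-out of ATP.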
* hit, by the source's call; ? = inconclusive; · = no result shown; [ ] = remark or other dose. This is one part of a sample in which hits are shown more often than they occur. Unless noted, calls come from the whole dose curve; as a rule, active = well fitted curve in the direction sought with a large enough effect; inconclusive = small, poorly fitted or top-dose-only effect, or another doubt; inactive = no such curve, though single readings can be large; an effect the other way counts as inactive or inconclusive.

SMILES	Sm TGR block	TbPYK inhibitor	CHX counter	Giardia FBPA inh	Shiga toxin inh	LmPK inh
CCOc1ccc(C(=O)COC(=O)CNC(=O)C2CCCCC2)cc1	3%	2%	·	·	·	·
CCOc1ccc(CNS(=O)(=O)c2ccc3[nH]c4c(c3c2)CCCC4)cc1OC	-16%	-12%	·	·	·	·
Cc1ccnc(NC(=O)Nc2ccc(F)cc2)c1	2%	1%	35*	-3%	69*	-10%
CCc1ccc(NC(=O)CSc2nc(C)cc(COC)c2C#N)cc1	-1%	1%	·	·	·	·
COc1ccc(Cc2nnc(NC(=O)c3cccc([N+](=O)[O-])c3)s2)cc1	-13%	-12%	23*	-13%	32	-1%
CN(C)C(=O)COc1ccc(Oc2ccccc2)cc1	-2%	3%	31*	-3%	41*	1%
CC(=O)OCC(=O)[C@@]1(O)[C@H](OC(C)=O)C[C@H]2[C@@H]3CCC4=CC(=O)C=C[C@]4(C)[C@@]3(F)[C@@H](O)C[C@@]21C	·	0%	-3	7%	12	·
COc1cc(C(C(=O)NCC2CCCO2)N(C(=O)Cn2nnc3ccccc32)c2ccc(OC)c(OC)c2)ccc1O (configuration not stated)	45µM*	-4%	-5	-2%	-7	0%
COc1ccc(C(=O)Nc2ccc(NC(=O)c3ccccc3F)cn2)cc1	-4%	0%	0	?	22	0%
CNC(=O)C1CCC(Cn2c(=O)c3sccc3n(CC(=O)Nc3ccc(C)cc3C)c2=O)CC1 (configuration not stated)	-7%	1%	·	·	·	·
CCS(=O)(=O)c1c([N+](=O)[O-])ncn1C	0.63µM*	0%	-5	6%	-13	-3%
Cc1ccc(OCC(=O)Nc2nnc(S(=O)(=O)N3CCc4ccccc43)s2)cc1	1%	3%	·	·	·	·
CCC(=O)N1CCc2cc(S(=O)(=O)CCC(=O)N3CCN(c4cccc(C)c4C)CC3)ccc21	6%	2%	·	·	·	·
Cc1ccc(NC2=C(Cl)C(=O)OC2OC(=O)c2ccco2)cc1 (configuration not stated)	14µM*	6%	-2	-1%	-13	8%
COc1ccc(N(CC(=O)Nc2ccc3c(c2)OCCO3)S(C)(=O)=O)c(OC)c1	-4%	4%	34*	-8%	76*	-6%
Cc1ccc(NC(=O)CNc2ccc(Cl)cc2F)cc1	-1%	3%	6	1%	5	3%
COc1ccc(CNC(=O)Cc2ccc(NC(=O)C3=C(C)OCCS3)cc2)cc1	3%	-3%	19*	·	56*	-10%
Fc1cccc(/C=N/Nc2ccc3ccccc3n2)c1	2%	3%	21*	-12%	37	-14%
Cc1cc(C(=O)Nc2cc(C(C)(C)C)on2)c(C)o1	3%	2%	39*	-5%	48	-25%
COC1=CC(=O)C=C(OC)C1(O)CC(C)=O	·	-11%	·	·	·	·
COc1ccccc1OCC(=O)Nc1cccc(-c2nnc(-c3ccco3)o2)c1	6%	-17%	36*	1%	82*	3%
O=c1c(-c2ccc(O[C@@H]3O[C@H](CO)[C@@H](O)[C@H](O)[C@H]3O)cc2)coc2cc(O)cc(O)c12	·	·	·	0%	·	·
CC(NC(=O)CN1CCN(C(=O)c2cccs2)CC1)c1ccc(F)cc1F (configuration not stated)	·	4%	·	·	·	·
CC(C)Oc1ccc(C(=O)Nc2ccc(NC(=O)c3ccco3)c(Cl)c2)cc1	-20%	7%	40*	·	50*	-2%
CCn1c(=O)c2cc(C(=O)NCCc3ccc(OC)c(OC)c3)sc2c2ccccc21	-2%	-3%	·	·	·	·
O=c1c(-c2cc(O)c(O)c(O)c2)coc2cc(O)c(O)c(O)c12	·	·	·	5µM*	·	·
COc1ccc(-c2cn3cc(C)ccc3n2)cc1Br	-7%	-5%	40*	-20%	59*	-19%
CCOc1ccc(NC(=O)Cn2cc(C(=O)c3ccc(F)cc3)c(=O)c3cc4c(cc32)OCCO4)cc1	-10%	-7%	·	·	·	·
Cc1cc(F)ccc1-c1cc(C(=O)NC2CCCCC2)[nH]n1	·	7%	·	·	·	·
Cc1cccc(OCCCC(=O)N2CCCc3ccccc32)c1C	-10%	-7%	28*	-6%	10	3%

Compound activity as filed in PubChem.
